From ChEMBL document CHEMBL4513141, “CO-ADD screening of NIH (USA) - Clinical Collection” (2021)
Potency and affinity values are given separately.

Columns and labels:
Staphylococcus aureus = details: Concentration 20 uM; ASSAY_TEST Inhibition of Bacterial Growth; detection method Absorption (OD600); MEDIA CAMHB; plate type 384well; NBS; CORNING #3640; time 18 hr
Escherichia coli = details: Concentration 20 uM; ASSAY_TEST Inhibition of Bacterial Growth; detection method Absorption (OD600); MEDIA CAMHB; plate type 384well; NBS; CORNING #3640; time 18 hr

Row | Structure (SMILES) | Inhibition (Staphylococcus aureus) [%] | Inhibition (Escherichia coli) [%]
1 | CCCc1nc(C(C)(C)O)c(C(=O)OCc2oc(=O)oc2C)n1Cc1ccc(-c2ccccc2-c2nnn[nH]2)cc1 [OLMESARTAN MEDOXOMIL] | 10.76 | -6.4
2 | Cc1ccc(S(=O)(=O)NC(=O)NN2CCCCCC2)cc1 [TOLAZAMIDE] | 2.29 | -1.66
3 | CCc1cccc2c3c([nH]c12)C(CC)(CC(=O)O)OCC3 (configuration not stated) [ETODOLAC] | 5.09 | -6.35
4 | CCC1=C(C)CN(C(=O)NCCc2ccc(S(=O)(=O)NC(=O)N[C@H]3CC[C@H](C)CC3)cc2)C1=O [GLIMEPIRIDE] | 15.98 | 1.16
5 | C[C@]12CCC(=O)C=C1CC[C@@H]1[C@@H]2[C@@H](O)C[C@@]2(C)[C@H]1CC[C@]2(O)C(=O)CO [HYDROCORTISONE] | 7.72 | –
6 | CC1=Nc2ccc(Cl)cc2S(=O)(=O)N1 [DIAZOXIDE] | 9.13 | 5.75
7 | CC1=C(C(=O)O)N2C(=O)[C@@H](NC(=O)[C@H](N)c3ccccc3)[C@H]2SC1.O [CEPHALEXIN] | -0.36 | –
8 | NNC(=O)c1ccncc1 [ISONIAZID] | 8.75 | 0.87
9 | C#C[C@]1(O)CC[C@H]2[C@@H]3CCC4=Cc5oncc5C[C@]4(C)[C@H]3CC[C@@]21C [DANAZOL] | 2.21 | -2.5
10 | C/C=C1/[C@H]2C=C(C)C[C@]1(N)c1ccc(O)nc1C2 | 13.84 | -0.02
11 | CC(C)[N+]1(C)C2CCC1CC(OC(=O)C(CO)c1ccccc1)C2.[Br-] (configuration not stated) | 9.02 | –
12 | CCc1ccc(CCOc2ccc(CC3SC(=O)NC3=O)cc2)nc1.Cl (configuration not stated) [PIOGLITAZONE HYDROCHLORIDE] | 3.82 | -0.97
13 | CCCCNC(=O)NS(=O)(=O)c1ccc(C)cc1 [TOLBUTAMIDE] | 4.92 | 0.97
14 | CC(C)(C(=O)c1cccnc1)c1cccnc1 [METYRAPONE] | 4.18 | 6.34
15 | COc1ccc2cc([C@H](C)C(=O)[O-])ccc2c1.[Na+] [NAPROXEN SODIUM] | 6.58 | –
16 | CC(C)(C)NC[C@H](O)COc1nsnc1N1CCOCC1.O=C(O)/C=C\C(=O)O [TIMOLOL MALEATE] | 2.99 | 1.71
17 | CN(C)CCOC(c1ccccc1)c1ccccc1.Cl [DIPHENHYDRAMINE HYDROCHLORIDE] | -13.43 | –
18 | Cc1cccc(C)c1NC(=O)C1CCCCN1C.Cl (configuration not stated) [MEPIVACAINE HYDROCHLORIDE] | 10.78 | 6.74
19 | COC(=O)[C@H](c1ccccc1Cl)N1CCc2sccc2C1 [CLOPIDOGREL] | 12.7 | -0.51
20 | CCOC(=O)[C@@H](CCc1ccccc1)N[C@@H](C)C(=O)N1CCC[C@H]1C(=O)O.O=C(O)/C=C\C(=O)O | 8.37 | -3.24

Row | Structure (SMILES) | Inhibition (Staphylococcus aureus) [%] | Inhibition (Escherichia coli) [%]
21 | CN(Cc1cnc2nc(N)nc(N)c2n1)c1ccc(C(=O)N[C@@H](CCC(=O)O)C(=O)O)cc1.O | 8.23 | –
22 | CCOC(=O)N1CCC(=C2c3ccc(Cl)cc3CCc3cccnc32)CC1 [LORATADINE] | 11.88 | –
23 | O=C(NCCO[N+](=O)[O-])c1cccnc1 [NICORANDIL] | 13.24 | 8.35
24 | COc1ccc(/C=C/C(=O)Nc2ccccc2C(=O)O)cc1OC | 8.38 | -3.33
25 | CC(C)(C(=O)O)c1ccc(C(O)CCCN2CCC(C(O)(c3ccccc3)c3ccccc3)CC2)cc1.Cl (configuration not stated) [FEXOFENADINE HYDROCHLORIDE] | 11.48 | –
26 | CN(C)CCOC(c1ccc(Cl)cc1)c1ccccn1.O=C(O)/C=C\C(=O)O (configuration not stated) [CARBINOXAMINE MALEATE] | 10.84 | 3.54
27 | CCCCNc1cc(C(=O)O)cc(S(N)(=O)=O)c1Oc1ccccc1 [BUMETANIDE] | 10.97 | 5.78
28 | CC(=O)OCC(=O)[C@@]1(O)CC[C@H]2[C@@H]3CCC4=CC(=O)CC[C@]4(C)[C@H]3[C@@H](O)C[C@@]21C [HYDROCORTISONE ACETATE] | 9.41 | 0.56
29 | C[C@H]1[C@@H](OC(=O)CCC(=O)O)O[C@@H]2O[C@@]3(C)CC[C@H]4[C@H](C)CC[C@@H]1[C@@]24OO3 | -17.43 | 12.24
30 | COc1ccc(-c2oc3c(CC=C(C)C)c(O[C@@H]4O[C@H](CO)[C@@H](O)[C@H](O)[C@H]4O)cc(O)c3c(=O)c2O[C@@H]2O[C@@H](C)[C@H](O)[C@@H](O)[C@H]2O)cc1 [ICARIIN] | 11.47 | -5.7
31 | O=C(O)c1cc(-c2ccc(F)cc2F)ccc1O [DIFLUNISAL] | -11.25 | 6.27
32 | Cc1cnc(C(=O)NCCc2ccc(S(=O)(=O)NC(=O)NC3CCCCC3)cc2)cn1 [GLIPIZIDE] | 13.08 | –
33 | CN1CCN(CCCN2c3ccccc3Sc3ccc(Cl)cc32)CC1.O=C(O)/C=C\C(=O)O.O=C(O)/C=C\C(=O)O [PROCHLORPERAZINE MALEATE] | 13.38 | 1.77
34 | CC(C)[N+](C)(CCOC(=O)C1c2ccccc2Oc2ccccc21)C(C)C.[Br-] [PROPANTHELINE BROMIDE] | 16.95 | 4.45
35 | CC(=O)OCC(=O)NCCCOc1cccc(CN2CCCCC2)c1.Cl [ROXATIDINE ACETATE HYDROCHLORIDE] | 9.98 | 5.49
36 | CCCCC(=O)N(Cc1ccc(-c2ccccc2-c2nnn[nH]2)cc1)[C@H](C(=O)O)C(C)C | 14.82 | 3.3
37 | CC[C@]1(O)C[C@@H]2CN(CCc3c([nH]c4ccccc34)[C@@](C(=O)OC)(c3cc4c(cc3OC)N(C)[C@H]3[C@@](O)(C(N)=O)[C@H](O)[C@]5(CC)C=CCN6CC[C@]43[C@@H]65)C2)C1.O=S(=O)(O)O [VINDESINE SULFATE] | 2.71 | 3.57
38 | COc1ccccc1N1CCN(CC(O)COc2cccc3ccccc23)CC1 (configuration not stated) [NAFTOPIDIL] | 4.28 | 7.29
39 | CC1(C)O[C@@H]2[C@@H](CO[C@@]3(COS(N)(=O)=O)OC(C)(C)O[C@@H]23)O1 [TOPIRAMATE] | 3.5 | 6.36
40 | COc1cc(N)c(Cl)cc1C(=O)N[C@@H]1CCN(CCCOc2ccc(F)cc2)C[C@@H]1OC.O [(R,S)-CISAPRIDE MONOHYDRATE] | 10.08 | 2.71

Row | Structure (SMILES) | Inhibition (Staphylococcus aureus) [%] | Inhibition (Escherichia coli) [%]
41 | CCC1=C[C@H]2CN(C1)Cc1c([nH]c3ccccc13)[C@@](C(=O)OC)(c1cc3c(cc1OC)N(C)[C@H]1[C@@](O)(C(=O)OC)[C@H](OC(C)=O)[C@]4(CC)C=CCN5CC[C@]31[C@@H]54)C2.O=C(O)C(O)C(O)C(=O)O.O=C(O)C(O)C(O)C(=O)O | 13.36 | 2.61
42 | CCOC(=O)C1=C(C)NC(C)=C(C(=O)OC)C1c1cccc([N+](=O)[O-])c1 (configuration not stated) [NITRENDIPINE] | 11.21 | -2.58
43 | O=C(NCCN1CCOCC1)c1ccc(Cl)cc1 [MOCLOBEMIDE] | 3.95 | 0.74
44 | O=C1Nc2ccc(Cl)cc2[C@@](C#CC2CC2)(C(F)(F)F)O1 [EFAVIRENZ] | 10.66 | -2.05
45 | C[C@H]1C[C@@H]2[C@H]([C@@H](O)C[C@@]3(C)[C@H]2CC[C@]3(O)C(=O)CO)[C@@]2(C)C=CC(=O)C=C12 [METHYLPREDNISOLONE] | 7.4 | 5
46 | C[C@]12C=CC(=O)C=C1CC[C@@H]1[C@@H]2C(=O)C[C@@]2(C)[C@H]1CC[C@]2(O)C(=O)CO [PREDNISONE] | 12.15 | 4.61
47 | Cl.O.O=C1N(c2ccccc2)c2ccccc2C1(Cc1ccncc1)Cc1ccncc1 | 4.07 | 3.98
48 | CN(C)CC[C@@H](c1ccc(Br)cc1)c1ccccn1.O=C(O)/C=C\C(=O)O [DEXBROMPHENIRAMINE MALEATE] | 4.45 | 5.01
49 | CC1=C(CC(=O)O)c2cc(F)ccc2/C1=C\c1ccc([S+](C)[O-])cc1 (configuration not stated) | 2.19 | 3.68
50 | NS(=O)(=O)c1cc2c(cc1Cl)N=CNS2(=O)=O [CHLOROTHIAZIDE] | 7.87 | -2.82
51 | CN1C(C(=O)Nc2ccccn2)=C(O)c2ccccc2S1(=O)=O.O | 15.17 | -5.74
52 | CNCCCCOc1ccccc1Cc1ccccc1.Cl | 10.88 | 6.1
53 | CNCCCN1c2ccccc2CCc2ccccc21.Cl [DESIPRAMINE HYDROCHLORIDE] | 7.54 | -0.24
54 | Cc1occc(=O)c1O [MALTOL] | 14.12 | 4.13
55 | CN(C)CCC[C@@]1(c2ccc(F)cc2)OCc2cc(C#N)ccc21.O=C(O)C(=O)O [ESCITALOPRAM OXALATE] | 8.47 | 3.57
56 | CC1(C)O[C@@H]2C[C@H]3[C@@H]4C[C@H](F)C5=CC(=O)C=C[C@]5(C)[C@H]4[C@@H](O)C[C@]3(C)[C@]2(C(=O)CO)O1 [FLUNISOLIDE] | 6.94 | 3.33
57 | COc1ccnc(C[S+]([O-])c2nc3cc(OC(F)F)ccc3[n-]2)c1OC.O.[Na+] (configuration not stated) [PANTOPRAZOLE SODIUM] | 15.25 | 1.53
58 | O=C1CN(/N=C/c2ccc(-c3ccc([N+](=O)[O-])cc3)o2)C(=O)[N-]1.[Na+] [DANTROLENE SODIUM] | 4.1 | -9.64
